Common to all, as to conditions: modulator concentration 10 µM
Experiment [1] relates to RAW-Dual (murine macrophage reporter line). Briefly: NF-kB reporter (SEAP) activity fold change vs agonist alone; higher = enhanced NF-kB activity. In short, it runs like this:
(§1)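 RAW-Dual murine macrophage reporter cells were seeded at 50 000 per well in 384-well plates and pre-incubated 1 hour at 37 °C with compound pin-transferred to 10 μM final. After 1 hour, a PRR agonist was added and cells incubated overnight. Supernatant NF-κB (SEAP, QUANTI-Blue, 620 nm absorbance) and IRF (Lucia luciferase, QUANTI-Luc, luminescence) signals were divided by the mean agonist-only control on the same plate to give fold change. Two replicate plates were averaged, with errors by propagation.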

Experiment [2] shares this test system. As to the kind of experiment: IRF reporter (Lucia luciferase) activity fold change vs agonist alone; higher = enhanced IRF activity. The method in brief:
as §1

For experiment [3] the test system is unchanged. Briefly: viability score (confluency relative to resting cells, overnight) (fraction); higher = more viable, active = viable (0.7 or more). In short, it runs like this:
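Overnight exposure to 10 μM final compound was carried out on RAW-Dual macrophages in 384-well plates. IncuCyte software generated two confluency masks over all wells imaged with IncuCyte. The viability score gives confluency in relation to resting cells. A compound met the cutoff if each mask exceeded 70% of resting cells.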

[4] abbreviates: agonist: CpG ODN 1826 0.5 ug/mL.

The structures appear in SMILES notation. ± gives the standard deviation.

Take `COCCOC(=O)C1=C(C)NC(=O)NC1c1cc(OC)c(OC)c(OC)c1` (stereo unspecified): the NF-kB reporter in experiment [1] (setting [4]) is 0.937 ± 0.064; in experiment [1] (agonist: LPS 0.1 ug/mL), 1.02 ± 0.062; in experiment [1] (agonist: MPLA […]) it was 0.913 ± 0.069. The IRF reporter worked out at 0.956 ± 0.032 in experiment [2] (agonist: 3'3'-cGAMP 10 ug/mL), 1.2 ± 0.15 in experiment [2] (agonist: LPS 0.1 ug/mL) and 1.08 ± 0.14 in experiment [2] (agonist: MPLA […]). In experiment [3], the viability score was 0.995 (active).

On to `COC(=O)C1=CN(C2CC2)C=C(C(=O)OC)C1c1ccccc1OC`, for which the NF-kB reporter is 0.917 ± 0.074 in experiment [1] (setting [4]), 1.05 ± 0.058 in experiment [1] (agonist: LPS 0.1 ug/mL) and 0.97 ± 0.061 in experiment [1] (agonist: MPLA […]). The IRF reporter in experiment [2] (agonist: 3'3'-cGAMP 10 ug/mL) amounted to 0.934 ± 0.074; in experiment [2] (agonist: LPS 0.1 ug/mL), 1.22 ± 0.17; in experiment [2] (agonist: MPLA […]), 1 ± 0.097. Moreover, the viability score in experiment [3] is 1.01 (active).

Consider `CN(C)c1cncc(OC2CCN(S(C)(=O)=O)C2)n1` (stereo unspecified), for which the NF-kB reporter amounted to 1.02 ± 0.12 in experiment [1] (setting [4]), 1.12 ± 0.1 in experiment [1] (agonist: LPS 0.1 ug/mL) and 0.911 ± 0.04 in experiment [1] (agonist: MPLA […]). Also, the IRF reporter in experiment [2] (agonist: 3'3'-cGAMP 10 ug/mL) was determined as 0.836 ± 0.045; in experiment [2] (agonist: LPS 0.1 ug/mL), 0.951 ± 0.064; in experiment [2] (agonist: MPLA […]) it was 0.923 ± 0.07. Further, in experiment [3], the viability score is 1.01 (active).

Take `Clc1cccc(Nc2nc(-c3ccccn3)cs2)c1`: the results for the NF-kB reporter in experiment [1] (setting [4]), in experiment [1] (agonist: LPS 0.1 ug/mL) and in experiment [1] (agonist: MPLA […]) were 0.881 ± 0.15, 0.379 ± 0.2 and 0.597 ± 0.18, respectively. The IRF reporter was 0.537 ± 0.092 in experiment [2] (agonist: 3'3'-cGAMP 10 ug/mL), 0.658 ± 0.2 in experiment [2] (agonist: LPS 0.1 ug/mL) and 0.658 ± 0.23 in experiment [2] (agonist: MPLA […]). Moreover, the viability score in experiment [3] is 0.246 (inactive).

Consider `COc1cccc(CCNC(=O)CC2CSc3nc4c(c(=O)n32)CCCC4)c1` (stereo unspecified), for which the figures for the NF-kB reporter in experiment [1] (setting [4]), in experiment [1] (agonist: LPS 0.1 ug/mL) and in experiment [1] (agonist: MPLA […]) were 1.22 ± 0.069, 1.07 ± 0.083 and 1.05 ± 0.096, respectively. The IRF reporter in experiment [2] (agonist: 3'3'-cGAMP 10 ug/mL) stood at 0.886 ± 0.034; in experiment [2] (agonist: LPS 0.1 ug/mL) it was 1.06 ± 0.052; in experiment [2] (agonist: MPLA […]) it was 1.13 ± 0.11. Further, the viability score in experiment [3] is 0.996 (active).

As for `COc1ccccc1S(=O)(=O)N1CC(Oc2nc3c(C(F)(F)F)cccc3s2)C1`, the NF-kB reporter in experiment [1] (setting [4]) amounted to 0.935 ± 0.047; in experiment [1] (agonist: LPS 0.1 ug/mL), 1.18 ± 0.097; in experiment [1] (agonist: MPLA […]), 1.38 ± 0.14. The IRF reporter is 1.4 ± 0.15 in experiment [2] (agonist: 3'3'-cGAMP 10 ug/mL), 1.43 ± 0.23 in experiment [2] (agonist: LPS 0.1 ug/mL) and 1.5 ± 0.4 in experiment [2] (agonist: MPLA […]). Further, the viability score in experiment [3] was 1 (active).

For `CC#CC(=O)Nc1ccc(N2CCOCC2=O)c(C)c1`, the NF-kB reporter was 0.993 ± 0.062 in experiment [1] (setting [4]), 1.01 ± 0.086 in experiment [1] (agonist: LPS 0.1 ug/mL) and 1.01 ± 0.092 in experiment [1] (agonist: MPLA […]). The IRF reporter was 0.961 ± 0.058 in experiment [2] (agonist: 3'3'-cGAMP 10 ug/mL), 0.913 ± 0.084 in experiment [2] (agonist: LPS 0.1 ug/mL) and 0.865 ± 0.14 in experiment [2] (agonist: MPLA […]). Besides, the viability score in experiment [3] was 1.01 (active).

As for `COC(=O)C1C(=O)CC(C)(O)C(C(=O)OC)C1c1ccc2c(c1)OCO2` (stereo unspecified), the NF-kB reporter worked out at 1.03 ± 0.088 in experiment [1] (setting [4]), 1.08 ± 0.081 in experiment [1] (agonist: LPS 0.1 ug/mL) and 0.958 ± 0.085 in experiment [1] (agonist: MPLA […]). In addition, the results for the IRF reporter in experiment [2] (agonist: 3'3'-cGAMP 10 ug/mL), in experiment [2] (agonist: LPS 0.1 ug/mL) and in experiment [2] (agonist: MPLA […]) were 1 ± 0.038, 1.57 ± 0.16 and 1.14 ± 0.11, respectively. Besides, the viability score in experiment [3] is 0.989 (active).

As to `CCC(=O)c1c(O)cc(O)cc1O`, the NF-kB reporter in experiment [1] (setting [4]) was found to be 1.03 ± 0.083; in experiment [1] (agonist: LPS 0.1 ug/mL) it was 1.1 ± 0.055; in experiment [1] (agonist: MPLA […]), 1.04 ± 0.055. Also, the IRF reporter stood at 0.922 ± 0.056 in experiment [2] (agonist: 3'3'-cGAMP 10 ug/mL), 0.946 ± 0.081 in experiment [2] (agonist: LPS 0.1 ug/mL) and 0.84 ± 0.071 in experiment [2] (agonist: MPLA […]). The viability score in experiment [3] is 0.999 (active).

Take `Nc1nonc1C(=O)NN=Cc1cc(Br)c(O)c(Br)c1`: the NF-kB reporter in experiment [1] (setting [4]) is 1.05 ± 0.085; in experiment [1] (agonist: LPS 0.1 ug/mL), 1.01 ± 0.076; in experiment [1] (agonist: MPLA […]), 1.03 ± 0.054. Besides, the IRF reporter in experiment [2] (agonist: 3'3'-cGAMP 10 ug/mL) was found to be 0.938 ± 0.11; in experiment [2] (agonist: LPS 0.1 ug/mL) it was 1.08 ± 0.12; in experiment [2] (agonist: MPLA […]) it was 1.05 ± 0.23. In experiment [3], the viability score was 0.997 (active).

Consider `O=C1[C@H](CC[C@H](O)c2ccc(F)cc2)[C@@H](c2ccc(O)cc2)N1c1ccc(F)cc1`, for which the NF-kB reporter in experiment [1] (setting [4]) was found to be 1.11 ± 0.11; in experiment [1] (agonist: LPS 0.1 ug/mL) it was 1.05 ± 0.051; in experiment [1] (agonist: MPLA […]), 1.29 ± 0.12. Also, the values for the IRF reporter in experiment [2] (agonist: 3'3'-cGAMP 10 ug/mL), in experiment [2] (agonist: LPS 0.1 ug/mL) and in experiment [2] (agonist: MPLA […]) were 0.927 ± 0.063, 0.98 ± 0.084 and 1.21 ± 0.11, respectively. The viability score in experiment [3] is 0.97 (active).

Take `O=C(Nc1ccon1)C1CN(C(=O)COc2ccccc2F)C1`: the NF-kB reporter in experiment [1] (setting [4]) turned out to be 1.08 ± 0.18; in experiment [1] (agonist: LPS 0.1 ug/mL), 1.07 ± 0.14; in experiment [1] (agonist: MPLA […]), 1.04 ± 0.1. The values for the IRF reporter in experiment [2] (agonist: 3'3'-cGAMP 10 ug/mL), in experiment [2] (agonist: LPS 0.1 ug/mL) and in experiment [2] (agonist: MPLA […]) were 1.06 ± 0.042, 1.25 ± 0.24 and 1.33 ± 0.2, respectively. The viability score in experiment [3] is 0.992 (active).

For the molecule `CCC(=O)Nc1ccc(S(=O)(=O)N2CCCC(Cc3nc(C4CC4)no3)C2)c(C)c1` (stereo unspecified), the NF-kB reporter in experiment [1] (setting [4]) came out at 0.885 ± 0.062; in experiment [1] (agonist: LPS 0.1 ug/mL) it was 0.986 ± 0.1; in experiment [1] (agonist: MPLA […]) it was 1.01 ± 0.065. The IRF reporter in experiment [2] (agonist: 3'3'-cGAMP 10 ug/mL) came out at 0.88 ± 0.048; in experiment [2] (agonist: LPS 0.1 ug/mL), 1.21 ± 0.26; in experiment [2] (agonist: MPLA […]), 1.38 ± 0.51. Also, in experiment [3], the viability score is 0.961 (active).

For the origin of these results see the supplement of paper PMC10646978.
